Assay [1] can be described thus: ATG_PBREM_CIS: Attagene CIS-FACTORIAL HepG2 Assay for human Phenobarbital-responsive Enhancer Module (PBREM) (AID 2282955). Particulars: HepG2 PBREM cis-reporter, Attagene multiplexed transcription; actives raise or lower the signal. Put shortly:
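Readout: reporter mRNA, fluorescent RT-PCR fragments separated by capillary electrophoresis. System: HepG2 transiently transfected with cis-regulated reporter units. Exposure: 24 h. Analysis: bidirectional, DMSO baseline.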

Assay [2] concerns the target Paired box protein Pax-6 (Homo sapiens) (UniProt P26367). The assay is described as follows: ATG_Pax6_CIS: Attagene CIS-FACTORIAL HepG2 Assay for human Paired Box 6 (PAX6) (AID 2282956). Particulars: HepG2 CIS-FACTORIAL PAX6 reporter transcription, RNA readout; actives raise or lower the signal. Put shortly:
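Multiplexed cis-reporter HepG2 system; 24 h treatment; reporter mRNA read by RT-PCR/CE fluorescence; bidirectional fit vs DMSO.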

The nature of assay [3]: ATG_PXRE_CIS: Attagene CIS-FACTORIAL HepG2 Assay for human Pregnane X Receptor Element (PXRE) (AID 2282957). To be noted: HepG2 Attagene CIS-FACTORIAL PXRE reporter, mRNA; actives raise or lower the signal. Put shortly:
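Transfect HepG2 with MRTUs (cis promoter elements); dose chemical, incubate 24 h; isolate RNA, RT with oligo(dT), PCR, 6-FAM label, HpaI cut, CE. Gain/loss fit vs DMSO.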

Assay [4] is described as follows: ATG_PPRE_CIS: Attagene CIS-FACTORIAL HepG2 Assay for human Peroxisome Proliferator-activated Response Element (PPRE) (AID 2282958). Particulars: HepG2 PPRE cis-element reporter, Attagene transcription factor profiling; actives raise or lower the signal. Put shortly: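 After human HepG2 hepatoma cells were transiently transfected with cis-promoter reporter constructs, they were exposed to test chemicals for 24 hours. Reporter RNA was then reverse-transcribed, PCR-amplified, FAM-labeled, HpaI-digested and quantified by capillary electrophoresis.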

Assay [5] in a line: ATG_RORE_CIS: Attagene CIS-FACTORIAL HepG2 Assay for human RAR-related Orphan Receptor Element (RORE) (AID 2282959). To be noted: HepG2 Attagene cis-factorial RORE reporter, mRNA; actives raise or lower the signal. In short, it runs like this: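 Measured here: transcript induction of a cis-regulated reporter in HepG2 cells transiently transfected via FuGene 6. After 24 h, RNA was processed by RT-PCR and fluorescent capillary electrophoresis; DMSO defined baseline activity.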

Assay [6] is described as follows: ATG_Sox_CIS: Attagene CIS-FACTORIAL HepG2 Assay for human SRY-box transcription factor (SOX) (AID 2282960). Particulars: HepG2 Attagene cis-factorial SOX reporter, mRNA; actives raise or lower the signal. Put shortly:
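Using transiently transfected HepG2 cells, reporter transcription driven by cis elements was assessed 24 h after dosing. Signal was fluorescence of capillary-separated RT-PCR products, with DMSO defining baseline activity.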

The target of assay [7] is Transcription factor Sp1 (Homo sapiens) (UniProt P08047). The assay is described as follows: ATG_Sp1_CIS: Attagene CIS-FACTORIAL HepG2 Assay for human Specificity Protein 1 (Sp1) (AID 2282961). Particulars: HepG2 Sp1 cis-reporter transcription, actives raise or lower the signal. Put shortly: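 After transient transfection of HepG2 cells with cis-promoter reporter units and 24 h chemical treatment, reporter transcripts were quantified by RT-PCR and capillary electrophoresis fluorescence. Gain- and loss-of-signal fitted against DMSO.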
Transcription factor Sp1 (Homo sapiens), sequence (P08047 whole entry, looked up): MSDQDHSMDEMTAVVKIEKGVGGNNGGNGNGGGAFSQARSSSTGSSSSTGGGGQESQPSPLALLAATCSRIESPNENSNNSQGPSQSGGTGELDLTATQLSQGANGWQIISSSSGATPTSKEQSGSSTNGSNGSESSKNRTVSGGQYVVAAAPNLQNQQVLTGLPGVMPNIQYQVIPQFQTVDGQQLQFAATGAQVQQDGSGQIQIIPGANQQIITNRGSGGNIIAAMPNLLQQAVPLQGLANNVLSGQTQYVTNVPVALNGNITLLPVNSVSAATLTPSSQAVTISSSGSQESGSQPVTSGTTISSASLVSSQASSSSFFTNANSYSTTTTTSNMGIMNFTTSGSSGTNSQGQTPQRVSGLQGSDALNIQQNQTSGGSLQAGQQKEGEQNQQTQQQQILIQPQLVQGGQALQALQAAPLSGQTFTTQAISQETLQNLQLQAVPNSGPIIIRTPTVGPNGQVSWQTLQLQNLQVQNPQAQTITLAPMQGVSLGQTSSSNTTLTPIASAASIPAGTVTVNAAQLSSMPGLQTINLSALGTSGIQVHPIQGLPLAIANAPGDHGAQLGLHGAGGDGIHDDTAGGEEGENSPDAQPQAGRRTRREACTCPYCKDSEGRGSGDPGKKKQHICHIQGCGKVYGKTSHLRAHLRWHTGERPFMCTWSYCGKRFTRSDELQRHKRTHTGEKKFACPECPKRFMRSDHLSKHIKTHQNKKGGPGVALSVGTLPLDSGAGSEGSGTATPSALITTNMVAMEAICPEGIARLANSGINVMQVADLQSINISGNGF

The nature of assay [8]: ATG_SREBP_CIS: Attagene CIS-FACTORIAL HepG2 Assay for human Sterol Regulatory Element Binding (SREBP) (AID 2282962). Particulars: HepG2 Attagene cis-factorial SREBP reporter, mRNA; actives raise or lower the signal. Put shortly:
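mRNA induction of transfected cis-promoter reporters in HepG2 cells, 24 h post-dose. Detection: RT-PCR with 6-FAM-labelled products, HpaI digest, capillary electrophoresis. DMSO served as negative control and baseline.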

For assay [9], the target named is Signal transducer and activator of transcription 3 (Homo sapiens) (UniProt P40763). The assay is described as follows: ATG_STAT3_CIS: Attagene CIS-FACTORIAL HepG2 Assay for human Signal Transducer and Activator of Transcription 3 (STAT3) (AID 2282963). Particulars: HepG2, Attagene cis-factorial STAT3 reporter transcription; actives raise or lower the signal. In short, it runs like this:
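Endogenous STAT3-responsive cis-element activity was read in transiently transfected HepG2 cells after 24 h treatment. Reporter transcripts were quantified via RT-PCR and capillary electrophoresis, with DMSO as negative control and bidirectional curve fitting.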

Assay [10] is described as follows: ATG_TCF_b_cat_CIS: Attagene CIS-FACTORIAL HepG2 Assay for human T-Cell-Factor with beta-catenin (TCF/b-cat) (AID 2282965). Particulars: HepG2 TCF/beta-catenin cis-reporter transcription, actives raise or lower the signal. Put shortly:
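Endogenous TCF/LEF activity read as reporter transcript level via RT-PCR and capillary electrophoresis fluorescence in transfected HepG2, 24 h exposure; gain or loss of signal fitted against DMSO controls.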

A short description of assay [11]: ATG_TAL_CIS: Attagene CIS-FACTORIAL HepG2 Assay for human TAL Basal Promoter (AID 2282966).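 Further: background control endpoint measuring basal TAL promoter reporter mRNA not a specific factor.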 Particulars: HepG2 Attagene cis-factorial TAL promoter reporter; actives raise or lower the signal. In short, it runs like this: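 Fluorescence of labelled reporter cDNA fragments, resolved by capillary electrophoresis, gave the readout. Human HepG2 liver cells carried transiently transfected cis-element reporter units and were treated for 24 hours; activity was fitted bidirectionally against DMSO.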

Assay [12] in a line: ATG_TGFb_CIS: Attagene CIS-FACTORIAL HepG2 Assay for human Transforming Growth Factor (TGF) (AID 2282967). To be noted: HepG2 Attagene CIS TGFb reporter, mRNA transcription; actives raise or lower the signal. Put shortly:
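Cells were dosed for 24 hours, after which total RNA was reverse-transcribed and reporter sequences amplified, labeled and sized by capillary electrophoresis. Activity was fitted in both directions against DMSO.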

A short description of assay [13]: ATG_VDRE_CIS: Attagene CIS-FACTORIAL HepG2 Assay for human Vitamin D Receptor Element (VDRE) (AID 2282968). To be noted: HepG2 VDRE cis-reporter transcription, actives raise or lower the signal. Put shortly:
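Reporter mRNA induction, quantified by capillary electrophoresis of fluorescently labelled RT-PCR products, was read 24 h after dosing HepG2 cells carrying transiently transfected cis-regulated reporter units; gain or loss relative to DMSO.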

In assay [14] the target is Nuclear receptor subfamily 1 group I member 3 (Homo sapiens) (UniProt Q14994). Kind of assay: ATG_CAR_TRANS: Attagene TRANS-FACTORIAL HepG2 Assay for human Constitutive Androstane Receptor (CAR) (AID 2282969; active means hit-call score of the fitted dose curve at least 0.9, where 1 is the maximum;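 further: activators raise reporter mRNA above DMSO so AC50 marks induction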). To be noted: HepG2 Attagene TRANS-FACTORIAL CAR reporter. Put shortly: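 Readout is reporter mRNA induction, quantified by fluorescent primer extension and capillary electrophoresis after RT-PCR. Cells were HepG2 transiently carrying chimeric NR-Gal4 constructs with GAL4-UAS reporters, treated for 24 h; activity scored upward from DMSO.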
Nuclear receptor subfamily 1 group I member 3 (Homo sapiens), sequence (Q14994 whole entry, looked up, the tested form may be a part): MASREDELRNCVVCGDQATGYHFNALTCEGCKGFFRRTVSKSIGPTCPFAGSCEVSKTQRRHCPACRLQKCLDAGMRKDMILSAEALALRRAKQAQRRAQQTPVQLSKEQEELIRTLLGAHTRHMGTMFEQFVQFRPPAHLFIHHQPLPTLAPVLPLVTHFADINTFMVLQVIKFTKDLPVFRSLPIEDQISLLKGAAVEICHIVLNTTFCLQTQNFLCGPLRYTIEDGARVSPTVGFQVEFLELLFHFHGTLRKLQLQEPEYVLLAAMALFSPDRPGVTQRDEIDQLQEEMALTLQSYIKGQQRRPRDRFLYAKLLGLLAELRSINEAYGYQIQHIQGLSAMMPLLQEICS

The target in assay [15] is X-box-binding protein 1 (Homo sapiens) (UniProt P17861). The assay is described as follows: ATG_Xbp1_CIS: Attagene CIS-FACTORIAL HepG2 Assay for human X-box Binding Protein 1 (XBP1) (AID 2282972). To be noted: HepG2 XBP1 cis-element reporter, Attagene multiplex; actives raise or lower the signal. Put shortly: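 Fluorescence-labelled cDNA fragments from reporter transcripts, separated by capillary electrophoresis, give the signal. Source: HepG2 cells transfected with promoter-driven reporter units, harvested 24 h post-dose. DMSO served as reference for bidirectional curve fitting.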
X-box-binding protein 1 (Homo sapiens), sequence (P17861 whole entry, looked up, the tested form may be a part): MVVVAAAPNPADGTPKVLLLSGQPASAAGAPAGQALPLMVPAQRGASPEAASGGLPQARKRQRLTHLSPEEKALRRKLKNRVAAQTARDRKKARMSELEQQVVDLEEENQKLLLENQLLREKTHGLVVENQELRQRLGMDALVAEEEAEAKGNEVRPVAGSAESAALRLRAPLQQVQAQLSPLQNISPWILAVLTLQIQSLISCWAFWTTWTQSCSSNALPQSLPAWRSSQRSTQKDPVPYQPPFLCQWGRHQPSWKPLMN

The nature of assay [16]: ATG_M_19_TRANS: Attagene TRANS-FACTORIAL HepG2 Assay for M19 Transcription Factor (Internal Marker) (AID 2282974; active means hit-call score of the fitted dose curve at least 0.9, where 1 is the maximum). Particulars: HepG2 Attagene TRANS-FACTORIAL M19 internal marker reporter. Put shortly:
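Gain-of-signal in reporter mRNA, relative to DMSO, was scored from capillary electrophoresis fluorescence. HepG2 cells carried transiently transfected multiple reporter transcription units and were incubated with test chemicals for 24 h.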

Assay [17] is described as follows: ATG_GAL4_TRANS: Attagene TRANS-FACTORIAL HepG2 Assay for GAL4 (Internal Marker) (AID 2282976; active means hit-call score of the fitted dose curve at least 0.9, where 1 is the maximum). To be noted: HepG2 Attagene TRANS GAL4 internal marker reporter. In short, it runs like this:
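First, HepG2 cells were transfected with reporter units under GAL4-UAS control. Next, they were treated with chemical for 24 h. Finally, RNA was reverse-transcribed, PCR-amplified, FAM-labelled and resolved by capillary electrophoresis, with induction scored against DMSO.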

The nature of assay [18]: ATG_TA_CIS: Attagene CIS-FACTORIAL HepG2 Assay for human TA Basal Promoter (AID 2282964). Particulars: HepG2 Attagene CIS-factorial TA basal promoter reporter; actives raise or lower the signal. In short, it runs like this: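 Steps: transfect HepG2 with MRTUs; dose 24 h; isolate RNA, DNase-treat, reverse-transcribe; PCR and FAM-label reporter cDNA; digest with HpaI 2h at 37 C; run capillary electrophoresis. Activity fitted both directions against DMSO.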

Assay [19] concerns the target Estrogen receptor (Homo sapiens) (UniProt P03372). The assay is described as follows: ATG_ERa_TRANS: Attagene TRANS-FACTORIAL HepG2 Assay for human Estrogen Receptor alpha (ERa) (AID 2282970; active means hit-call score of the fitted dose curve at least 0.9, where 1 is the maximum). To be noted: HepG2 Attagene TRANS ERa GAL4 reporter, mRNA. In short, it runs like this:
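Human liver HepG2, transient transfection of multiple GAL4-UAS reporter units; TRANS format (exogenous NR-Gal4 chimera). 24 h dosing. Readout: reporter mRNA, RT-PCR, 6-FAM primer extension, HpaI digest, capillary electrophoresis. Positive direction vs DMSO.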

The values below come from PubChem BioAssay (EPA / NIEHS).

Records with an inconclusive call do not appear. Activity calls are given as the source filed them. How the source made its calls, unless noted: active means hit-call score of the fitted dose curve at least 0.9, where 1 is the maximum; inactive means score below 0.9.

One may read the AC50 as the concentration giving half of the maximal activity seen.

Signal transducer and activator of transcription 3 (Homo sapiens), sequence (P40763 whole entry, looked up): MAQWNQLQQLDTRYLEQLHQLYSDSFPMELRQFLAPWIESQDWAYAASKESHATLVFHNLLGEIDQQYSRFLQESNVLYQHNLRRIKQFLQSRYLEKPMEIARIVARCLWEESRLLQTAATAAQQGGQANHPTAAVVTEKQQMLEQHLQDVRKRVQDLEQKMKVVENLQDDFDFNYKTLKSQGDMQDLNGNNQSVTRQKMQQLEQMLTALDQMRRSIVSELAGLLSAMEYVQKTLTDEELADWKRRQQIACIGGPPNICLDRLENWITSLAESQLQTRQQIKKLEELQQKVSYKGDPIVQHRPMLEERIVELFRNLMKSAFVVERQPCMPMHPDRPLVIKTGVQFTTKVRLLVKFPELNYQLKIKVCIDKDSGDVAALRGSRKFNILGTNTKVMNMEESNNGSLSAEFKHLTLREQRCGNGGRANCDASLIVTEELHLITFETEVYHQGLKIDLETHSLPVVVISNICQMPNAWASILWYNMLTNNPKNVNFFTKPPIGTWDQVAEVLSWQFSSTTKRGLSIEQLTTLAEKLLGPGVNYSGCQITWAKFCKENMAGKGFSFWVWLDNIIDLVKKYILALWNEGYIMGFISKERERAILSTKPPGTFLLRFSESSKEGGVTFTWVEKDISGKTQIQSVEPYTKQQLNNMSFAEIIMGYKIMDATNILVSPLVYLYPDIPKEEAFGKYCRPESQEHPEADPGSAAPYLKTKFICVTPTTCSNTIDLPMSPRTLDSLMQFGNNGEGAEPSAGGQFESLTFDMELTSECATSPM
Paired box protein Pax-6 (Homo sapiens), sequence (P26367 whole entry, looked up): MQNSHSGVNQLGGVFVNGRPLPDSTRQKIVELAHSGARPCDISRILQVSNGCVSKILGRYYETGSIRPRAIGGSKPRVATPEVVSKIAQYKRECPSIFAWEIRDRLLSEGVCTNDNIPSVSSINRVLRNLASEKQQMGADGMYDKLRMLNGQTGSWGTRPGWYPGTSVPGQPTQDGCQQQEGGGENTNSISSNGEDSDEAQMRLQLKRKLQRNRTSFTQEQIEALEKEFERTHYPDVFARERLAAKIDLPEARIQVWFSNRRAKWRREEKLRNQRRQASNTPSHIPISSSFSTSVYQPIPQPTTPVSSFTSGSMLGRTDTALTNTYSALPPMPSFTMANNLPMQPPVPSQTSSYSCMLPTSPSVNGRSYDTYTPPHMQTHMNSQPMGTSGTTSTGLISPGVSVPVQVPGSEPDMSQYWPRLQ
Estrogen receptor (Homo sapiens), sequence (P03372 whole entry, looked up, the tested form may be a part): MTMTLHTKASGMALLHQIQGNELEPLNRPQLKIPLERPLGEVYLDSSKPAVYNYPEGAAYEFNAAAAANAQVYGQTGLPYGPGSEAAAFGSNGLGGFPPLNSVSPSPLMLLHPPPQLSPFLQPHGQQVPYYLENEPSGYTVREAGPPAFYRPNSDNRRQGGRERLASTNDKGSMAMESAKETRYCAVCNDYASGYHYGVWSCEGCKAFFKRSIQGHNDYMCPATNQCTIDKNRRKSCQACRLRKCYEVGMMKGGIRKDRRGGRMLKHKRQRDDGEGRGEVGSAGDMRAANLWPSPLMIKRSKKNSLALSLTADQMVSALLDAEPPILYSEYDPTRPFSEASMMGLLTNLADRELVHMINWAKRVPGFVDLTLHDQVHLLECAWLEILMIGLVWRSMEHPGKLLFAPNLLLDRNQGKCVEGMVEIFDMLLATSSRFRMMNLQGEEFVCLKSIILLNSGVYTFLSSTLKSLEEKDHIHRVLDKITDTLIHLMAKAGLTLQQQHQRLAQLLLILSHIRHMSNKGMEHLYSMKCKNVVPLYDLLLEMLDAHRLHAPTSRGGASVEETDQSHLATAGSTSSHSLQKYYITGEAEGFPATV

For the compound `CCC(=O)OC(C)c1ccccc1` (configuration not stated), the outcome in assay [1], in [2], in assay [4], in assay [5], in assay [6] and in assay [7] was inactive. The outcome in assay [8], in assay [9], in assay [10], in [11], in assay [12] and in assay [13] was inactive. Further, the compound was called inactive in assay [14], in assay [15], in [16] and in [17]. Also, the AC50 in assay [3] was 26.5 µM (active).
On to `CN(N=O)C(=O)N[C@@H]1[C@@H](O)[C@H](O)[C@@H](CO)O[C@@H]1O`, for which the outcome in [1], in [2], in assay [3], in assay [4], in [5] and in assay [6] was inactive. Further, the compound was called inactive in assay [7], in assay [8], in assay [9], in [10], in assay [11] and in assay [12]. Moreover, the outcome in assay [14], in assay [15] and in [16] was inactive.
For the compound `CC(C)(C)c1cc(Cc2cc(C(C)(C)C)c(O)c(C(C)(C)C)c2)cc(C(C)(C)C)c1O`, the outcome in assay [1], in assay [2], in assay [4], in assay [6], in [7] and in assay [8] was inactive. Moreover, the result in assay [9], in assay [18], in assay [11], in assay [12], in assay [19] and in assay [15] was inactive. For the same compound, the compound was called inactive in [16]. In addition, the figures for the AC50 in assay [3] and in [13] were 0.513 µM (active) and 2.31 µM (active), respectively.
Consider `Oc1ccc(C2(c3ccc(O)c(C4CCCCC4)c3)CCCCC2)cc1C1CCCCC1`, for which the AC50 in [1] is 8.53 µM (active); in assay [2] it was 14.4 µM (active); in assay [3], 0.175 µM (active); in [6], 7.42 µM (active); in assay [8], 27 µM (active); in assay [9] it was 62.4 µM (active). The values for the AC50 in assay [11], in assay [13] and in assay [15] were 17.9 µM (active), 0.619 µM (active) and 6.08 µM (active), respectively. The call in assay [4], in [7], in [18], in assay [12], in assay [19] and in [17] was inactive.
